Among all 2,200 compounds or so, about 1,200 (55%) were called active. The limit is not given here; nearly all actives have IC50 up to about 92 µM. So high a share suggests a set chosen from earlier hits. Some of the results follow.

A short description of the test: counter assay for TAg ATPase ADP read-out – biochemical, ADP-Hunter, fluorescence, counter-screen (AID 2501).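 Also: purified T antigen ATPase.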 The note with it: series mostly up to 100 µM. (The purpose of a counterscreen is to sort out artefacts and off-target activity.)
For `Cc1cc(S(=O)(=O)Nc2c(C)nc3nc[nH]n3c2=O)ccc1F`, the IC50 entry is “inactive”.

On to `Cc1cc(C)c2c(=O)n(CC(=O)NCCCN3CCN(c4ccccc4F)CC3)sc2n1`, for which the IC50 entry is “inactive”. In the case of `O=C1CC(N2CCN(c3ccc(O)cc3)CC2)C(=O)N1Cc1cccs1` (stereo not given) it was 4.71 µM (active). `O=Cc1coc2c(ccc3ccccc32)c1=O`: the IC50 was 10.1 µM (active).

In the case of `COCCCOc1ccnc(CS(=O)c2nc3ccccc3[nH]2)c1C` (stereo not given), the IC50 entry is “inactive”. As to `O=C(Nc1cccc(N2C(=O)C=CC2=O)c1)c1cccs1`, the IC50 result is “inactive”. As to `CN(C)c1ccc(NC(=O)CN2CCC(C(=O)c3ccc(F)cc3)CC2)cc1`, the IC50 was 3.05 µM (active). In the case of `COc1cc(/C=C2\NC(=S)N(C)C2=O)ccc1O` it was 3.23 µM (active); in that of `CC(C)N1CC(C(=O)O)CC1=O` (stereo not given), “inactive”; in that of `COc1cc([N+](=O)[O-])ccc1NC(=O)Oc1ccc(NC(C)=O)cc1`, 4.33 µM (active). The same measure for `O=C1CC(c2ccc(O)c(O)c2)Oc2cc(O)cc(O)c21` (stereo not given): 4.23 µM (active); for `CNc1nc(C)nc(-n2nc(C)cc2C)n1`: “inactive”. In the case of `COc1cc(/C=C2\C(=O)ON=C2c2ccc(Cl)cc2)ccc1O`, the IC50 is 18.5 µM (active). As to `CCOC(=O)c1cc(-c2ccc(N)cc2)sc1N`, the IC50 was 5.53 µM (active).

In the case of `CCc1ccccc1N1CSC2=C(C#N)C(c3ccccc3F)CC(=O)N2C1` (stereo not given), the IC50 entry is “inactive”. The same measure for `COc1cc(/C=C2\S/C(=N/S(=O)(=O)c3ccc(C)cc3)NC2=O)c([N+](=O)[O-])cc1OC`: “inactive”. In the case of `N#Cc1c(N2CCCCC2)nc(N)c2c(N)nc(SCC(=O)O)cc12` it was “inactive”; in that of `O=C(O)CN1C(=O)/C(=C/c2ccc(N3CCCCC3)o2)SC1=S`, 38.4 µM (active); in that of `COc1cc(/C=C2/C(=N)N3C(=NC2=O)SN=C3S(=O)(=O)C(C)C)ccc1OS(=O)(=O)c1ccccc1`, “inactive”. As to `COc1cc(/C=N/NC(=O)CCn2nc(C)cc2C)ccc1O`, the IC50 is 6.73 µM (active). In the case of `Cc1ccc2nsnc2c1NS(=O)(=O)c1c(C)ccc2nsnc12` it was “inactive”; in that of `NC(=S)N=Nc1ccc(NN=C(N)N)cc1`, 6.85 µM (active). `COc1ccc(C2CC(=O)N3CN(c4ccc(C)c(Cl)c4)CSC3=C2C#N)cc1` (stereo not given): the IC50 entry was “inactive”.

For `Cc1ccc(-c2cc(-c3ccco3)c(C#N)c(=O)[nH]2)cc1`, the IC50 result is “inactive”. In the case of `O=C(N/N=C/c1ccc(O)c(O)c1)c1ccc(CSc2cccc3cccnc23)cc1` it was 29 µM (active).

As to `COc1ccc(C)cc1NC(=O)COC(=O)c1ccc([N+](=O)[O-])o1`, the IC50 entry is “inactive”. For `CCn1ccc(C(=O)N2CCN(c3ncccn3)CC2)n1`, the IC50 result is “inactive”. In the case of `CC1=C(C#N)C(=O)NC(=O)/C1=C/c1ccc(-c2ccc(S(N)(=O)=O)cc2)o1` it was “inactive”. In the case of `C#CCOCCOCCOCCNc1nc(N2CCN(C(=O)CCCCCCCCCCNC(=O)[C@H]([C@@H](C)CC)n3cc(CCCCN=C(N)N)nn3)CC2)nc(N2CCN(C(=O)CCCCCCCCCCNC(=O)[C@H](CCCN=C(N)N)n3cc(C[C@@H](C)CC)nn3)CC2)n1`, the IC50 entry is “inactive”. Turning to `Nc1ccc(Nc2ccccc2)c(S(=O)(=O)O)c1`, the IC50 is 4.02 µM (active). With `COC(=O)Cc1cc(=O)n(-c2nc3ccccc3s2)[nH]1`, the IC50 entry was “inactive”.

Take `Oc1cc2c(cc1O)C1c3ccc(O)c(O)c3OCC1(O)C2` (stereo not given): the IC50 result is “inactive”. In the case of `O=C1NN(c2ccccc2)C(=O)/C1=C/c1ccc(-c2ccc(Cl)c(C(=O)O)c2)o1`, the 50% inhibitory concentration (IC50) is 13.7 µM (active). Regarding `COc1cc(/C=N/Nc2nc(=O)[nH]nc2C)ccc1O`, the IC50 was 6.46 µM (active).

In the case of `O=C(Nn1cnnc1)C1Cc2ccccc2CN1S(=O)(=O)c1ccc(F)cc1` (stereo not given), the IC50 result is “inactive”. On to `COc1ccc(NC(=O)N2CCCc3cc(C)ccc32)c(OC)c1`, for which the IC50 entry was “inactive”. For `C/C(=N/NS(=O)(=O)c1cccc([N+](=O)[O-])c1)c1c[nH]c2ccccc12`, the IC50 was 9.39 µM (active).

With `COc1ccc(-c2ccc(OC(=O)NC3CCS(=O)(=O)C3)cc2)cc1` (stereo not given), the IC50 was 5.8 µM (active). The same measure for `COc1cc(/C=N/NC(=O)CCn2nnc3ccccc32)ccc1O`: 3.56 µM (active); for `COc1cccc2c(=O)n(CC(=O)Nc3ccccc3F)ccc12`: “inactive”. In the case of `O=C1C=C(Nc2ccc(O)cc2)CC(c2ccco2)C1` (stereo not given) it was 3.1 µM (active); in that of `COC1=CC(=O)C(O)=C(CCCCCCC/C=C/CCCCCCCC2=C(O)C(=O)C=C(OC)C2=O)C1=O`, “inactive”. In the case of `Cc1cccc(OCC(=O)NC(=S)NNC(=O)c2ccncc2)c1` it was “inactive”; in that of `Nc1nc2ccc(S(=O)(=O)N3CCCCC3)cc2s1`, “inactive”. As to `Cc1c(NC(=O)CN2CCN(c3ccc(O)cc3)CC2)c(=O)n(-c2ccccc2)n1C`, the IC50 was 8.18 µM (active). `CCOC(=O)c1[nH]nc(-c2cc(CC)c(O)cc2O)c1-c1cscn1`: the IC50 was 7.84 µM (active). In the case of `Nc1ccc(O)c(C(=O)O)c1` it was 8.29 µM (active); in that of `O=C(Nc1ccc(O)cc1)/C(=C\c1cccs1)NC(=O)c1ccccc1`, 8.43 µM (active); in that of `N=c1c[n+](N2CCOCC2)[n-]o1`, “inactive”. As to `COc1cc(C2NC(=S)NC(C)=C2C(=O)Nc2cc(C)cc(C)c2)ccc1O` (stereo not given), the IC50 result is “inactive”.

For `Cc1ccc(NC(=O)CNC(=O)c2cccs2)nc1`, the IC50 result was “inactive”.

For the compound `CCN1C(=O)CC(N2CCC(Nc3ccc(OC)cc3)CC2)C1=O` (stereo not given), the 50% inhibitory concentration (IC50) is 4.87 µM (active). In the case of `NC(=O)Cn1c(=O)n(CCC(=O)NCCSCc2ccccc2)c(=O)c2ccccc21` it was “inactive”. The same measure for `Cc1ccccc1-n1sc2cc(F)ccc2c1=O`: 49.1 µM (active); for `O=C(N/N=C/c1ccc(-c2ccc(S(=O)(=O)Nc3ncccn3)cc2)o1)c1cc2ccccc2cc1O`: “inactive”. In the case of `C/C(CC(=O)Nc1ccc(N(C)C)cc1)=N\NC(=O)c1cnccn1` it was 3.36 µM (active); in that of `COc1cc(C(=O)Nc2ccc(O)cc2)ccc1OC(C)=O`, 3.55 µM (active); in that of `Cc1oc2c(O)c(O)ccc2c(=O)c1-c1cnn(-c2ccccc2)c1`, 9.31 µM (active). On to `COc1ccc(NN=Nc2nc3c([nH]2)c(=O)n(C)c(=O)n3C)cc1`, for which the IC50 is 25.4 µM (active).

For `CCN(CC)c1ccc(NC(=O)c2ccco2)cc1`, the 50% inhibitory concentration (IC50) was 4.57 µM (active). For the compound `Cc1ccnc(NS(=O)(=O)c2ccccc2)n1`, the IC50 result is “inactive”. Regarding `COc1ccc(C(C)=O)cc1COC(=O)CCNS(=O)(=O)c1ccc(C(C)=O)cc1`, the IC50 result is “inactive”. For the compound `N#Cc1c(SCC(=O)Nc2nncs2)sc2c(O)cc(=O)[nH]c12`, the IC50 entry is “inactive”. In the case of `Cc1onc(-c2c(F)cccc2Cl)c1C(=O)OCC(=O)NC(c1ccccc1)c1ccccc1` it was “inactive”; in that of `Nc1ccc2nc(CCCCCCCCc3nc4ccc(N)cc4[nH]3)[nH]c2c1`, 6.38 µM (active); in that of `CCOc1cc(/C=C2\SC(=NC)N(C)C2=O)cc(Cl)c1OC(C)=O`, “inactive”. Regarding `COc1cc(/C=C2\CCc3c2nc2ccccc2c3C(=O)O)cc(OC)c1OC`, the IC50 entry was “inactive”. In the case of `S=c1[nH]nc(NCCCN2CCOCC2)s1` it was 52.3 µM (active). The same measure for `Cc1cccc(C)c1NC(=S)Nc1ccccc1C(=O)NCc1ccco1`: “inactive”. `CC1CCN(CC(C)OC(=O)c2ccc3c(c2)OCCO3)CC1` (stereo not given): the IC50 result was “inactive”. In the case of `Cc1c(N2C(=O)/C(=C\c3ccccc3O)SC2=S)c(=O)n(-c2ccccc2)n1C`, the IC50 was 54.7 µM (active). For the compound `O=S(=O)(Nc1c(O)ccc2ccccc12)c1ccccc1`, the IC50 result was “inactive”. Regarding `CC1=C(C#N)c2nc(N)c(C#N)c(C)c2/C1=C\c1ccc(OCC(=O)O)c(Cl)c1`, the IC50 is 95.7 µM (active). As for `CCN(CC)c1ccc(NC(=O)CCNC(=O)c2ccco2)cc1`, the IC50 is 5.22 µM (active). The same measure for `O=C(C1=C[C@H](C2CCCCC2)C[C@H](OCCCCO)O1)N1CCN(Cc2ccc3c(c2)OCO3)CC1`: “inactive”; for `CCn1cnc2cc(NCc3ccc(N(C)C)cc3)ccc21`: 10.5 µM (active); for `CCOC(=O)CN1C(=O)CC(c2ccc([N+](=O)[O-])cc2)C1=O` (stereo not given): “inactive”. In the case of `CC1=C(C)CS(=O)N(S(=O)(=O)c2ccccc2)C1` (stereo not given) it was “inactive”. Take `O=C(O)c1ccc(-n2c(-c3cc(-c4ccco4)[nH]n3)n[nH]c2=S)cc1`: the IC50 entry was “inactive”. Take `O=C(/C=C/c1ccc2ccccc2n1)N1CCN(S(=O)(=O)c2ccccc2F)CC1`: the IC50 result is “inactive”.

For `O=C(NC1CCCC1)C(c1ccc(F)cc1)N(Cc1ccc(F)cc1)C(=O)c1ccn[nH]1` (stereo not given), the IC50 result is “inactive”. In the case of `Nc1nc2ccc(N3CCOCC3)cc2s1` it was 3.09 µM (active); in that of `CC1(OC(=O)C2CCCC2)C(=O)C=C2C=C(c3ccsc3)N(Cc3ccco3)C=C2C1=O` (stereo not given), “inactive”. For `Cc1nc2sc(C(c3ccco3)N3CCC(C)CC3)c(O)n2n1` (stereo not given), the IC50 entry was “inactive”. For `CCN(c1ccccc1)S(=O)(=O)c1ccc(Cl)c(NC(=O)COC(=O)c2cc(O)c3ccccc3c2O)c1`, the IC50 entry was “inactive”. As for `Brc1ccc(-c2n(-c3ccccn3)c3ccccc3[n+]2-c2ccccn2)cc1`, the IC50 entry is “inactive”. With `COc1cccc(-n2c(SCc3cc(=O)oc4cc(O)c(O)cc34)nc3ccccc3c2=O)c1`, the IC50 is 49.8 µM (active). The same measure for `N#Cc1c(NC(=O)CCC(=O)O)sc2c1CCCC2`: “inactive”; for `CN1CCN(c2nc(Nc3ccc(O)cc3)nc3ccccc23)CC1`: 6.32 µM (active); for `O=S(=O)(O)c1cccc2c(N=Nc3ccc(O)c4ncccc34)cccc12`: “inactive”. With `Cc1sc(NC(=O)C2C3CCC(O3)C2C(=O)O)c(C(=O)OC(C)C)c1-c1ccc(Cl)cc1` (stereo not given), the IC50 result is “inactive”.

Turning to `CCCCN1Cc2c(nc3cc(-c4ccco4)[nH]n3c2=O)C1=O`, the half-maximal inhibitory concentration (IC50) is 9.07 µM (active). Take `CC(=O)NS(=O)(=O)c1ccc(NC(=S)NC(=O)Cc2ccccc2)cc1`: the IC50 result is “inactive”. In the case of `S=c1[nH]nc(-c2cc(-c3ccco3)[nH]n2)n1-c1ccccc1Cl` it was 6.42 µM (active).

Regarding `Cc1ccc(/C(O)=C2/C(=O)C(=O)OC2c2ccc(Cl)cc2)cc1` (stereo not given), the IC50 result is “inactive”.

With `COc1cccc(CC2(CO)CCCN(Cc3sc(N4CCCC4)nc3Cl)C2)c1` (stereo not given), the IC50 result is “inactive”. In the case of `CC(C)N=C(NC#N)SCc1ccc(Br)cc1` it was “inactive”. In the case of `N#CSCC(=O)c1cccc2ccccc12` it was “inactive”; in that of `Oc1ccc(-c2nc3ncccn3c2Nc2ccc3c(c2)OCO3)cc1`, 5.13 µM (active). As to `Oc1ccc(O)c(-c2cnns2)c1`, the IC50 is 28.1 µM (active).

`COc1cc(-c2csc(C)n2)ccc1O`: the IC50 is 3.58 µM (active). In the case of `Cc1ccc2oc(C(=O)Nc3nonc3C)c(C)c2c1` it was “inactive”. In the case of `Cc1nc(-c2ccc(O)c(O)c2)cs1` it was 6.64 µM (active); in that of `COCCN=C1Sc2nc3c(C)cccc3cc2CN1Cc1ccco1`, 13.7 µM (active); in that of `Cc1cc(N)ccc1N=Nc1c(C)n(C)n(-c2ccccc2)c1=O`, 8.16 µM (active).

For orientation: IC50 means the concentration needed to halve the response being measured.

Source of the values: PubChem BioAssay AID2501 (Southern Research Specialized Biocontainment Screening …, 2010).
